Experimental data from PubChem BioAssay (NCI).
Compounds without any hit were thinned out: in the full panel of roughly 79,000, 15% have a hit. Values without a mark were called inactive. Activity calls are given as the source filed them. Rule as the data show it: active = growth inhibition above about 70%; inactive = the rest.

How the values were obtained:
[1] = NCI Yeast Anticancer Drug Screen. Data for the rad50 strain (AID 155);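 also: 0% = growth of vehicle-only cultures of the same strain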; settings: S. cerevisiae rad50 strain growth inhibition; at 50.0 µM; stronger effect = higher value
Method in brief: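 Genetically altered yeast (DNA repair pathway); compound treatment; growth inhibition vs vehicle ctrl.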

[2] = NCI Yeast Anticancer Drug Screen. Data for the mec2-1 strain (AID 157); settings: S. cerevisiae mec2-1 strain, at 50.0 µM, stronger effect = higher value
Method in brief: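 Strain: mec2-1 (DNA repair/cell cycle alteration). Compound exposure, then growth measured; inhibition expressed relative to vehicle.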

[3] = NCI Yeast Anticancer Drug Screen. Data for the sgs1 mgt1 strain (AID 161);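 also: 0% = growth of cultures given vehicle only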; settings: S. cerevisiae sgs1 mgt1 strain, at 50.0 µM, stronger effect = higher value
Method in brief: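 Read-out: growth inhibition vs vehicle controls. Cells: mutant yeast strain deficient in DNA damage repair.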

[4] = NCI Yeast Anticancer Drug Screen. Data for the cln2 rad14 strain (AID 165);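 also: 0% = growth equal to vehicle treated cultures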; settings: S. cerevisiae cln2 rad14 strain, at 50.0 µM, stronger effect = higher value
Method in brief: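 Compounds are applied to the cln2 rad14 yeast strain, and growth is then compared with that of vehicle-treated cultures to give inhibition.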

[5] = NCI Yeast Anticancer Drug Screen. Data for the bub3 strain (AID 167); settings: S. cerevisiae bub3 mutant strain, at 50.0 µM, stronger effect = higher value
Method in brief: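 Yeast carrying a defined mutation is treated with each compound, and growth is compared with that of vehicle-exposed cells to give inhibition.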

[6] = NCI Yeast Anticancer Drug Screen. Data for the mlh1 rad18 strain (AID 175); settings: S. cerevisiae mlh1 rad18 strain growth inhibition; at 50.0 µM; stronger effect = higher value
Method in brief: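 Read-out is yeast growth inhibition, calculated against vehicle-only controls. The compound was applied to a strain engineered with DNA damage repair alterations.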

In the case of `CN1CCCC1c1cccnc1.O=C(O)c1ccccc1O.O=C([O-])c1ccccc1[OH2+].O=C([O-])c1ccccc1[OH2+].[Mn+2]` (configuration not stated), the growth inhibition [1] is reported as -3.05%, the growth inhibition [2] is reported as -0.4% and the growth inhibition [3] is reported as -24.7%. It also gave a growth inhibition [4] of -30.7%, a growth inhibition [5] of -29% and a growth inhibition [6] of 4.15%.

Work on `Clc1cc(Cl)nc(Cl)n1` yielded a growth inhibition [1] of 2.4%, a growth inhibition [2] of -7.1% and a growth inhibition [3] of -4.95%. It also gave a growth inhibition [4] of 21.1%, a growth inhibition [5] of 4.6% and a growth inhibition [6] of -1.65%.

`c1ccc(-c2nc3n(n2)CCC(c2ccccc2)S3)cc1` (configuration not stated) showed a growth inhibition [1] of -7.95%, a growth inhibition [2] of -18.1% and a growth inhibition [3] of -15.5%. It also gave a growth inhibition [4] of 3.9%, a growth inhibition [5] of 6.1% and a growth inhibition [6] of -8.75%.

`OCC(CO)(CO)COCC(CO)(CO)CO` showed a growth inhibition [1] of 8.5%, a growth inhibition [2] of -25.1% and a growth inhibition [3] of 6.75%. For the same compound, the growth inhibition [4] was 10%, the growth inhibition [5] was -12.3% and the growth inhibition [6] was 13.1%.

`CC1CC(=O)CC[C@@H]1OCc1ccccc1` (some centres not stated) gave a growth inhibition [1] of 5.95%, a growth inhibition [2] of -17.4% and a growth inhibition [3] of -5.05%. The growth inhibition [4] was 19.9%, the growth inhibition [5] was -8.95% and the growth inhibition [6] was 16.7%.

With `CC(C)(C(N)=O)c1ccccc1` the growth inhibition [1] was -28.1%, the growth inhibition [2] was -3.85% and the growth inhibition [3] was 16.6%. For the same compound, the growth inhibition [4] was -28.4%, the growth inhibition [5] was -1.55% and the growth inhibition [6] was -5.05%.

For `COc1ccn(C2OCCC(OC(C)=O)C2O)c(=O)n1` (configuration not stated), the growth inhibition [1] was -19.8%, the growth inhibition [2] was -24.1% and the growth inhibition [3] was 6.25%. For the same compound, the growth inhibition [4] was -22.9%, the growth inhibition [5] was 0.4% and the growth inhibition [6] was 11.7%.

Compound `CCOc1ccccc1N1C(=O)CSC1=S` has a growth inhibition [1] of 15.2%, a growth inhibition [2] of 14.2% and a growth inhibition [3] of 51.2%. The growth inhibition [4] was -14%, the growth inhibition [5] was 48.9% and the growth inhibition [6] was 30.2%.

For `NCCC(=O)OC1CCCc2c(O)c3c(c(O)c21)C(=O)c1ccccc1C3=O` (configuration not stated), the growth inhibition [1] was 98.8% (active), the growth inhibition [2] was 99.4% (active) and the growth inhibition [3] was 99.4% (active). The growth inhibition [4] was 98.9% (active), the growth inhibition [5] was 98.8% (active) and the growth inhibition [6] was 99.2% (active).

`CN(C)c1nc(=S)c2cn[nH]c2[nH]1` showed a growth inhibition [1] of 0.1%, a growth inhibition [2] of 0% and a growth inhibition [3] of -3.7%. For the same compound, the growth inhibition [4] was -21.8%, the growth inhibition [5] was 6% and the growth inhibition [6] was -1.2%.

In the case of `CCC(=O)NC(OCC1(CC)COC1)(C(F)(F)F)C(F)(F)F`, the growth inhibition [1] is reported as -8.6%, the growth inhibition [2] is reported as -10.8% and the growth inhibition [3] is reported as -37.1%. For the same compound, the growth inhibition [4] was 2.75%, the growth inhibition [5] was -11.5% and the growth inhibition [6] was -13.2%.

Work on `CCCOc1ccc(C(N)=S)c2ccccc12` yielded a growth inhibition [1] of -0.25%, a growth inhibition [2] of 1.1% and a growth inhibition [3] of 8.45%. For the same compound, the growth inhibition [4] was -28.2%, the growth inhibition [5] was 20.2% and the growth inhibition [6] was 12.3%.

Work on `Nc1ccc(Cl)cc1Cl` yielded a growth inhibition [1] of -28.3%, a growth inhibition [2] of -7.1% and a growth inhibition [3] of -33.5%. It also gave a growth inhibition [4] of -34%, a growth inhibition [5] of -0.1% and a growth inhibition [6] of -21.3%.

Work on `NCc1ccc(C(=O)O)cc1` yielded a growth inhibition [1] of -30.2%, a growth inhibition [2] of -8.9% and a growth inhibition [3] of -28%. The growth inhibition [4] was -68.7%, the growth inhibition [5] was -13% and the growth inhibition [6] was -14.6%.

`C[N+](C)(C)CC(=O)N/N=C(/Cc1cc(=O)oc2cc(O)ccc12)C(=O)Nc1ccc(Cl)cc1` showed a growth inhibition [1] of 7.35%, a growth inhibition [2] of -2.45% and a growth inhibition [3] of -11.3%. The growth inhibition [4] was -15.7%, the growth inhibition [5] was -19.8% and the growth inhibition [6] was -10.8%.

Compound `O=C(O)CC1=C(c2ccccc2)C(O)(c2ccccc2)CC1=O` (configuration not stated) has a growth inhibition [1] of 4.75%, a growth inhibition [2] of 15.3% and a growth inhibition [3] of 7.05%. It also gave a growth inhibition [4] of -27.9%, a growth inhibition [5] of 11.2% and a growth inhibition [6] of -11.1%.

For `O=C(Nc1ccc(I)cc1)c1ccc([N+](=O)[O-])cc1`, the growth inhibition [1] was 2.3%, the growth inhibition [2] was -11.1% and the growth inhibition [3] was -5.05%. It also gave a growth inhibition [4] of -8.2%, a growth inhibition [5] of 0.35% and a growth inhibition [6] of -4.5%.

Compound `Nc1ccc2cc(S(=O)(=O)O)cc(O)c2c1` has a growth inhibition [1] of 28.8%, a growth inhibition [2] of -4.55% and a growth inhibition [3] of -34.5%. It also gave a growth inhibition [4] of -85.8%, a growth inhibition [5] of 6.85% and a growth inhibition [6] of 15.2%.

Compound `CC1=C[C@@H]2[C@@H](CC(CO)=C[C@H]3[C@@H]4C(C)(C)[C@]4(OCC(C)C)[C@H](OCC(C)C)[C@@H](C)[C@]23O)C1=O` has a growth inhibition [1] of -13.7%, a growth inhibition [2] of -14.2% and a growth inhibition [3] of -55.5%. It also gave a growth inhibition [4] of -0.1%, a growth inhibition [5] of -69.2% and a growth inhibition [6] of -13.9%.

For `CC1=C(C(=O)NCc2ccccc2)C(c2cccc([N+](=O)[O-])c2)C(C(=O)NCc2ccccc2)=C(C)N1`, the growth inhibition [1] was 19.6%, the growth inhibition [2] was 17.2% and the growth inhibition [3] was 9.05%. For the same compound, the growth inhibition [4] was 22.7%, the growth inhibition [5] was 19.2% and the growth inhibition [6] was 33.7%.

For `CCC[N+](C)(C)C`, the growth inhibition [1] was 5.65%, the growth inhibition [2] was -28.2% and the growth inhibition [3] was -1.15%. The growth inhibition [4] was 6.4%, the growth inhibition [5] was 1.6% and the growth inhibition [6] was -5.45%.

`Oc1cccc(C=NCCN=Cc2cccc(O)c2O)c1O.[Fe]` showed a growth inhibition [1] of -9.35%, a growth inhibition [2] of -5.7% and a growth inhibition [3] of 4.65%. For the same compound, the growth inhibition [4] was -39.7%, the growth inhibition [5] was 13.2% and the growth inhibition [6] was 1.15%.

Compound `Cc1cc(C(N)=O)no1` has a growth inhibition [1] of 1.5%, a growth inhibition [2] of -2.55% and a growth inhibition [3] of -5.7%. For the same compound, the growth inhibition [4] was -10%, the growth inhibition [5] was 3.9% and the growth inhibition [6] was -1.05%.

For `CC1=NN(c2nc(N)nc(CCl)n2)C(C)(C)C1`, the growth inhibition [1] was -8.1%, the growth inhibition [2] was -0.1% and the growth inhibition [3] was -6.7%. It also gave a growth inhibition [4] of -4.75%, a growth inhibition [5] of 17.1% and a growth inhibition [6] of -77.9%.

Compound `CCOC(=O)CC(=O)c1ccc(Cl)cc1` has a growth inhibition [1] of 15.1%, a growth inhibition [2] of 12.9% and a growth inhibition [3] of 11.4%. It also gave a growth inhibition [4] of 6.95%, a growth inhibition [5] of -12.8% and a growth inhibition [6] of -7.65%.

For `COc1ccc(/C=C\c2cccc(Cl)c2)cc1`, the growth inhibition [1] was 21.6%, the growth inhibition [2] was -25.1% and the growth inhibition [3] was 3.3%. It also gave a growth inhibition [4] of -8.95%, a growth inhibition [5] of -13.3% and a growth inhibition [6] of 6.4%.

In the case of `O=C1Nc2ccccc2C2Cc3c([nH]c4ccccc34)CC12` (configuration not stated), the growth inhibition [1] is reported as 47%, the growth inhibition [2] is reported as 20.1% and the growth inhibition [3] is reported as 3.8%. It also gave a growth inhibition [4] of 31.1%, a growth inhibition [5] of 7.4% and a growth inhibition [6] of 20.9%.

`N#CC(c1ccccc1)c1cccc(C(=O)O)c1` (configuration not stated) gave a growth inhibition [1] of -16.9%, a growth inhibition [2] of -13.5% and a growth inhibition [3] of 5.6%. For the same compound, the growth inhibition [4] was -20.4%, the growth inhibition [5] was -25.9% and the growth inhibition [6] was 5.45%.

`O=C(NSNc1ccccc1)c1ccccc1` showed a growth inhibition [1] of 0.8%, a growth inhibition [2] of -3% and a growth inhibition [3] of -7.6%. It also gave a growth inhibition [4] of -69.7%, a growth inhibition [5] of -0.6% and a growth inhibition [6] of -4.05%.

For `COc1cc([N+](=O)[O-])c(C=O)c(C(=O)O)c1OC`, the growth inhibition [1] was 6.5%, the growth inhibition [2] was -1.85% and the growth inhibition [3] was -10.3%. For the same compound, the growth inhibition [4] was 13.7%, the growth inhibition [5] was 1.75% and the growth inhibition [6] was 4.9%.

Compound `C/C(=N\Nc1ccccc1Br)c1cccc(/C(C)=N/Nc2ccccc2Br)n1` has a growth inhibition [1] of -21.6%, a growth inhibition [2] of -1.55% and a growth inhibition [3] of -6.1%. For the same compound, the growth inhibition [4] was -11.6%, the growth inhibition [5] was 2.75% and the growth inhibition [6] was 6.2%.

In the case of `O=C(O)CCN1C(=S)CSC1=S`, the growth inhibition [1] is reported as -5.35%, the growth inhibition [2] is reported as -18.4% and the growth inhibition [3] is reported as -38.5%. The growth inhibition [4] was 8.9%, the growth inhibition [5] was -33.9% and the growth inhibition [6] was -24.2%.

In the case of `COc1ccc2c(C(=O)O)cc3c4ccccc4ncc3c2c1`, the growth inhibition [1] is reported as 9.4%, the growth inhibition [2] is reported as 6.65% and the growth inhibition [3] is reported as -6.75%. It also gave a growth inhibition [4] of 26.9%, a growth inhibition [5] of -17.9% and a growth inhibition [6] of -13.2%.

Compound `CC1CCc2cc(Br)ccc2N1N` (configuration not stated) has a growth inhibition [1] of 33.1%, a growth inhibition [2] of 0.85% and a growth inhibition [3] of -5.35%. It also gave a growth inhibition [4] of 9.8%, a growth inhibition [5] of -4.8% and a growth inhibition [6] of 27.8%.

Compound `O=C(O)c1ncnn1-c1ccccc1` has a growth inhibition [1] of 4.7%, a growth inhibition [2] of 18.9% and a growth inhibition [3] of 17.4%. It also gave a growth inhibition [4] of -5.95%, a growth inhibition [5] of 18.8% and a growth inhibition [6] of 1.55%.

`CCCCON1C[C@@H](O)C(O)[C@@H](O)C1` (some centres not stated) gave a growth inhibition [1] of -25.9%, a growth inhibition [2] of 8.9% and a growth inhibition [3] of -37.9%. It also gave a growth inhibition [4] of -13.2%, a growth inhibition [5] of 13.6% and a growth inhibition [6] of -4.35%.

For `NC(=O)NC(=O)/C=C/C(=O)O`, the growth inhibition [1] was 3.75%, the growth inhibition [2] was -12.9% and the growth inhibition [3] was -4.15%. The growth inhibition [4] was -12.4%, the growth inhibition [5] was 9.7% and the growth inhibition [6] was -3.2%.
